Shiga toxin inh = Shiga toxin inhibition; inhibition, % at 38.7 µM; 9.2% of 290,000 active; Vero cells, Shiga toxin protein synthesis inhibition reporter; in the data active = inhibition mostly above about 28%, no sharp cut-off; inactive = mostly below about 43%
TbPYK inhibitor = inhibitors of Trypanosoma brucei pyruvate kinase; TbPYK enzyme, Kinase-Glo Plus ATP luminescence, 45 min; Potency, µM (series often up to 76.8 µM), most hits filed as inhibitors; 0.12% of 410,000 active; AID 624173; also: nearly all actives have a fitted effect of over 50% in size
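Assay buffer: 50 mM TEA pH 7.2, 100 mM KCl, 10 mM MgCl2, 0.05% BSA, 0.01% Tween-20. Pyruvate kinase from T. brucei plus substrate met compound, then ADP (130 uM final). Luminescence was read post 45 min RT.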
Sm TGR block = blocks Schistosoma mansoni thioredoxin glutathione reductase; AID 485364; Potency, µM (series often up to 114 µM), most hits filed as inhibitors; purified TGR, DTNB reduction, TNB absorbance 405 nm; 3% of 360,000 active; also: nearly all actives have a fitted effect of over 60% in size
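Kinetic colorimetric format: TGR-catalysed, NADPH-driven DTNB reduction monitored via TNB absorbance. Enzyme dispensed at 20 nM; compound exposure 15 min at room temperature before reaction start.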
Giardia FBPA inh = Giardia lamblia aldolase inhibition | purified Giardia FBPA | A8B2U2 | 0.71% of 290,000 active | Potency, µM (doses to about 59.6 µM), actives largely listed as inhibitors | AID 2451; also: nearly all actives have a fitted effect of over 55% in size
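40 nM FBPA preincubated 10 min at RT with compound (up to 57.5 uM final), then substrate plus GAPDH/TPI/NAD/arsenate coupling and diaphorase/resazurin added. Fluorescence read after 20 min at RT, 525/598 nm.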
LmPK inh = LmPK (Leishmania mexicana) enzyme inhibition; Q27686; purified LmPK, Kinase-Glo ATP luminescence, 1 h; Potency, µM (top dose mostly 57.5 µM), hits mostly inhibitors; 0.37% of 290,000 active
Target sequence (Q27686 whole entry, looked up): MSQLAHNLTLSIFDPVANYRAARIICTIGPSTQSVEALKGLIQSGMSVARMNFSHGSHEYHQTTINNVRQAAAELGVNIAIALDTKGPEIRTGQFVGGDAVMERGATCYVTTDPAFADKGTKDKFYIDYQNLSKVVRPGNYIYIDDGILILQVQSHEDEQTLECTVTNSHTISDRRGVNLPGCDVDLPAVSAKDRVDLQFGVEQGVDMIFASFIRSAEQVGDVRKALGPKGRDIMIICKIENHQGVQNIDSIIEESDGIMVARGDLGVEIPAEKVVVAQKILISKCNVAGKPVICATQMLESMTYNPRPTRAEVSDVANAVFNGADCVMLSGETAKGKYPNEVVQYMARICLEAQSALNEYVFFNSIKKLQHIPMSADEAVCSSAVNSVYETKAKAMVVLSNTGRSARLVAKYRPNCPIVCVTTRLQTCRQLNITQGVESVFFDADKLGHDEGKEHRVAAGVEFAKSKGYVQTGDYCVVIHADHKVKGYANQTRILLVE
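Purified LmPK (0.1 nM) with 0.5 mM PEP and 0.1 mM ADP in imidazole buffer pH 7.2 with MgCl2/KCl, 1 h at room temperature. ATP formed was read by luciferase luminescence and normalized to no-enzyme and uninhibited controls.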
CHX counter = counter-screen hit for Shiga toxin inhibitors, cycloheximide; cell reporter, cycloheximide protein synthesis inhibition counterscreen; max response, %; 12% of 300,000 active; AID 2314; in the data active = max response mostly above about 13%, no sharp cut-off; inactive = mostly below about 14%; also: read at 38.3 µM for the half of the compounds with a filed dose
Of the large screens only hits and unclear results are named; the others gave an inactive call. This is one part of a sample in which hits are shown more often than they occur. Unless noted, calls follow the shape of the dose curve; as a rule, active = well fitted curve in the direction sought with a large enough effect; inconclusive = small, poorly fitted or top-dose-only effect, or another doubt; inactive = no such curve, though single readings can be large; an effect the other way counts as inactive or inconclusive.

Clc1ccc(/C=N/N2CCN(Cc3ccccc3)CC2)cc1	CHX counter 17
CCN(CC)c1ccc(/C=N/NC(=O)c2cccc(S(=O)(=O)N3CCOCC3)c2)c(O)c1	none
O=C(NC(=S)Nc1ccc(O)cc1)c1ccccc1Cl	Sm TGR block inconclusive, CHX counter 34.4
Cc1nn(C)c(C(=O)NC(=S)Nc2ccccc2O)c1Cl	CHX counter 10.5 (no result: Giardia FBPA inh)
Cc1nnc(SCc2nc3ccccc3c(=O)n2-c2ccccc2Cl)n1N	Sm TGR block 56µM
Cc1cc(N/N=C/c2ccccc2)nc(NCc2ccccc2)n1	CHX counter 24
CC(=O)NCCNc1nc(-c2ccccc2C)nc2ccccc12	none (no result: Shiga toxin inh, TbPYK inhibitor, Sm TGR block, LmPK inh, CHX counter)
O=C(Cn1cnc2c(cnn2-c2ccccc2)c1=O)NC1CCCC1	none
Cc1cc(C)nc(N/N=C/c2cccc(Cl)c2)n1	CHX counter 18
N=C(N)SCc1nc2ccccc2c(=O)n1-c1ccccc1Cl	Shiga toxin inh 81, CHX counter 50
CCOC(=O)N/N=C/c1ccc(N(CC)CC)cc1O	Shiga toxin inh 62, CHX counter 23
CCOC(=O)N1CCC(NS(=O)(=O)c2ccccc2)CC1	Sm TGR block 44.7µM
CC1(C)CC(=O)C2=C(C1)N(Cc1ccco1)C(=O)C2(NC(=O)c1cccnc1)C(F)(F)F (stereo not drawn)	Sm TGR block 20µM
CC(=O)NC(Cc1ccccc1)C(=O)NC(Cc1ccccc1)C(=O)O (stereo not drawn)	Sm TGR block inconclusive
CCN(CC(=O)Nc1cccc(OC)c1)CC(=O)Nc1cccc2ccccc12	none (no result: Shiga toxin inh, Giardia FBPA inh, LmPK inh, CHX counter)
COc1cccc(/C=N/N2CCN(Cc3ccccc3)CC2)c1O	CHX counter 24
Cc1ccc(NC(=O)Cn2c(=O)c(CNc3ccccc3)cc3cc4c(cc32)OCCO4)cc1	none (no result: Shiga toxin inh, Giardia FBPA inh, LmPK inh, CHX counter)
Cc1ccc(O)c(NC(=S)NC(=O)c2ccccc2Cl)c1	CHX counter 17.5 (no result: Sm TGR block)
O=C(Cl)CCCCCCCC(=O)Cl	none (no result: TbPYK inhibitor, Sm TGR block, LmPK inh)
COc1cccc(CNC(=O)Cn2c(=O)n3nc(-c4cccc(C)c4)nc3c3ccccc32)c1	none (no result: Shiga toxin inh, Giardia FBPA inh, LmPK inh, CHX counter)
CCOc1ccc(-c2cc(NC(=O)Nc3ccccc3Cl)c(C(=O)OC)s2)cc1	none (no result: Shiga toxin inh, Giardia FBPA inh, LmPK inh, CHX counter)
CCN(CC)c1ccc(/C=N/Nc2ccc(C)cc2)c(O)c1	Sm TGR block 4µM, Giardia FBPA inh inconclusive
CC(C)C[C@H]1C(=O)N2CCC[C@H]2[C@]2(O)O[C@](NC(=O)[C@@H]3C=C4c5cccc6[nH]c(Br)c(c56)C[C@H]4N(C)C3)(C(C)C)C(=O)N12	none (no result: TbPYK inhibitor, Sm TGR block, LmPK inh)
O=C1NC(c2cccc([N+](=O)[O-])c2)=CCN1c1ccccc1O	Sm TGR block 45µM
C[C@H]1C[C@]2(O[C@@H]2C)C(=O)O[C@@H]2CCN(C)C/C=C(/COC(=O)[C@]1(C)O)C2=O	none (no result: Shiga toxin inh, TbPYK inhibitor, Sm TGR block, LmPK inh, CHX counter)
COC(=O)c1ccc(S(=O)(=O)N2Cc3ccccc3C2)cc1	none
O=C(Nc1ccccc1)N1CCCc2ccccc21	Shiga toxin inh 26.5
COC(=O)[C@@]1(Cc2ccc(OC)cc2)[C@H]2c3cc(C(=O)N4CCCC4)n(CCc4c[nH]c5cc(F)ccc45)c3C[C@H]2CN1C(=O)c1ccccc1	none (no result: Shiga toxin inh, TbPYK inhibitor, Sm TGR block, LmPK inh, CHX counter)
CCn1cc(C(=O)NCCN(CC(C)C)CC(C)C)c(=O)c2cc(S(=O)(=O)N(C)C3CCCCC3)ccc21	none (no result: Shiga toxin inh, Giardia FBPA inh, LmPK inh, CHX counter)
NC(=O)Cn1nnc(-c2ccc(NC(=O)c3ccc(F)cc3)cc2)n1	Shiga toxin inh 70.0, CHX counter 27.3
COc1ccc(-c2ccc(-c3nnn(CC(C)=O)n3)cc2)cc1	Shiga toxin inh 92.8, CHX counter 35.0
CCOC(=O)CNC(=O)c1ccc2c(c1)OCCO2	Shiga toxin inh 58.7, CHX counter 45.9
COC(=O)/C(=C1/Oc2ccc(C)cc2S1)C(F)(F)F	Shiga toxin inh 57, CHX counter 25
COCC(C)NC(=S)Nc1ccccc1[N+](=O)[O-] (stereo not drawn)	Sm TGR block 39.8µM
O=C(O)c1cc(-c2ccccc2)n(-c2ccc(F)cc2)n1	none
COC(=O)c1ccc(NC(=O)CC2C(=O)N(c3ccc(F)cc3)C(=O)N2Cc2ccc(OC)cc2)cc1 (stereo not drawn)	none (no result: Shiga toxin inh, Giardia FBPA inh, LmPK inh, CHX counter)

Assay outcomes from PubChem BioAssay.
